# Source: PubChem BioAssay (National Center for Advancing Translational Sciences (NCATS))
# Most compounds without a hit are left out; they make up all but 17% or so of the library.
# TGFb inhibitor: inhibitors of TGF-b signaling | HepG2 CAGA-GFP TGF-b/SMAD3 reporter, GFP fluorescence, 18 h; TGF-beta stimulated, 500 pg/mL final | Potency, µM (series often up to 46.1 µM), for the others: top-dose activity, negative = inhibition, actives largely listed as inhibitors | actives 1.2% (n = 410,000); further: on the % scale 0 is the no-effect control and ±100 the full control effect; nearly all actives have a fitted effect of over 65% in size
#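 HEPG2 CAGA-GFP, 1000 cells/well; 2 h settle, 37 C; cpd via pin tool; TGF-b 500 pg/mL final; 18 h, 37 C; GFP imaging ex488/em500-530; %Activity normalised to -TGF-b and +DMSO controls; CRC fit, curve class.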
# DT40 TDP1 no CPT: qHTS for Inhibitors of human tyrosyl-DNA phosphodiesterase 1 (TDP1): qHTS in cells in absence of CPT | Potency, µM (doses to about 46.2 µM), for the others: at the highest dose activity change, negative = growth inhibition, hits mostly inhibitors | DT40 Tdp1-/- hTDP1 cells, no CPT, ATP luminescence, 48 h | AID 686978, 2013 | actives 15% (n = 420,000); further: on the % scale 0 is the no-effect control and ±100 the full control effect; nearly all actives have a fitted effect of over 55% in size
#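 Growth of hTDP1-complemented DT40 Tdp1-knockout cells is measured by ATP luminescence after at least 48 hr compound exposure at 37 °C, with DMSO substituting for the 20 nM CPT used in the parallel screen.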
# HepG2 tox: counter-screen for TGF-b inhibitors: cytotoxicity in HepG2 cells; HepG2 CAGA-GFP viability, ATP luminescence, 18 h; AID 588856; Potency, µM (highest dose often 46.1 µM), inactives show top-dose activity change, negative = cytotoxicity, usual class: cytotoxic; actives 0.76% (n = 410,000)
#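 HepG2 CAGA-GFP cells (1000/well, DMEM with 1% FBS) received compound, then TGF-beta at 500 pg/mL final, and were incubated 18 hours at 37 degrees C. Viability was read by CellTiter-Glo luminescence. Media-only wells were set as complete cell-killing and DMSO as no toxicity.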
# TDP1 cell CPT: growth inhibition of DT40 Tdp1-/-;hTDP1 cells with camptothecin (screen for TDP1 inhibitors) | AID 686979 | actives 12% (n = 420,000) | Potency, µM (titrated, usually from 46.2 µM), without a hit: at the top dose activity change, negative = growth inhibition, hits mostly inhibitors | chicken DT40 Tdp1-/-;hTDP1 cells + 20 nM CPT, ATP luminescence, 48 h; further: on the % scale 0 is the no-effect control and ±100 the full control effect; nearly all actives have a fitted effect of over 55% in size
#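 Chicken DT40 Tdp1-/- cells complemented with human TDP1, 400 cells/well, exposed to compounds plus 20 nM camptothecin for at least 48 h at 37 C; viability read as ATP content by CellTiter-Glo luminescence.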
# ATXN2 expr inh: reduces ATXN2 reporter expression in HEK-293 cells; HEK-293 ATXN2-luciferase reporter, luminescence, 24 h; Potency, µM (highest dose often 57 µM), for the others: top-dose activity change, negative = inhibition, actives largely listed as inhibitors; actives 0.72% (n = 360,000); AID 1745845; further: on the % scale 0 is the no-effect control and ±100 the full control effect; nearly all actives have a fitted effect of over 55% in size
#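 qHTS (up to 57 uM final) was run with 24 h compound exposure of reporter cells at 37 °C. Each well was multiplexed: SteadyGlo luminescence measured ATXN2-luciferase expression after a fluorogenic Gly-Phe-AFC viability readout (25 uM final).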
# ATXN viability: reduces viability in counter-screen for ATXN expression inhibitors; actives 0.49% (n = 400,000); Potency, µM (titrated, usually from 56.7 µM), actives largely listed as cytotoxic; S2 cells (HEK-293 line with an ATXN2-luciferase reporter) viability, CellTiter-Fluor protease fluorescence, 24 h; AID 651635; further: nearly all actives have a fitted effect of over 40% in size
# Numbers without * were called inactive; i = inactive; ? = inconclusive; · = no result shown; [ ] = another dose, or the depositor's remark. The call rests on the fitted dose curve; in most records, active means well fitted curve in the direction sought with a large enough effect; inconclusive means small, poorly fitted or top-dose-only effect, or another doubt; inactive means no such curve, though single readings can be large; an effect the other way counts as inactive or inconclusive. Potency means the concentration at half of the fitted maximal effect.
SMILES,TGFb inhibitor,DT40 TDP1 no CPT,HepG2 tox,TDP1 cell CPT,ATXN2 expr inh,ATXN viability
Cc1noc(C)c1C(=O)N1CCN(c2cccc(Cl)c2)CC1,0.2%,-28.7%,3.3%,8.8%,-9.2%,i
CCCN1C(=O)C(O)(CC(=O)c2ccc3c(c2)OCCO3)c2ccccc21 (stereo not drawn),1.8%,?,10.6%,?,1.0%,i
CSc1ccc(CCNC(=O)CN2C(=O)CCSc3ccccc32)cc1,-6.7%,?,-8.3%,6.1%,-15.4%,i
CCN(C(=O)COC(=O)c1ccccc1NCCO)c1cccc2ccccc12,-0.7%,18.4µM*,-12.0%,-28.7%,-7.6%,i
Cn1nc(C(=O)NCc2ccc(Cl)cc2)c2c1-c1ccccc1SC2,?,?,-29.9%,?,·,·
O=C1C=CCC(/C=C/c2ccccc2)O1 (stereo not drawn),?,3.66µM*,12.6µM*,2.31µM*,5.01µM*,?
OC(CN1CCOCC1)c1ccccc1 (stereo not drawn),-2.9%,5.8%,-32.3%,15.2%,·,·
Cc1ccc2nc(C)cc(Nc3ccc4c(c3)OCCO4)c2c1,?,12.6µM*,-21.8%,22.4µM*,-19.1%,?
COc1ccc(CNC(=O)C2(c3cccs3)CCOCC2)cc1,-22.3%,-28.5%,-5.6%,-3.4%,11.7%,i
Cc1cc(Cl)c(OCCOCCN2CCCCC2)c(Br)c1,0.7%,?,1.9%,-16.3%,-28.8%,i
CCN(C[C@H]1N[C@@](Cc2ccccc2)(C(=O)OC)[C@H]2C(=O)N(C)C(=O)[C@@H]12)S(=O)(=O)c1ccc(OC(F)(F)F)cc1,-20.8%,16.4µM*,-7.9%,?,-22.0%,?
COc1ccc(S(=O)(=O)N(CC(C)C)CC(C)C)c2cccnc12,-14.6%,?,-25.8%,?,?,i
COc1ccc(/C=C/C(=O)Nc2ccc(-c3nnc4n3CCCCC4)cc2)c(OC)c1,-2.4%,2.31µM*,5.7%,9.2µM*,-8.9%,i
Cc1ccc(N2C(=O)CSC2c2cccnc2)c(Cl)c1 (stereo not drawn),-7.8%,20.6µM*,-37.4%,18.4µM*,5.1%,i
Cc1ccnc(SCC(=O)NC2CC2)n1,-7.1%,3.0%,-7.3%,-8.3%,-2.7%,i
CCS(=O)(=O)c1ccc(C(=O)Nc2cccc(Cl)c2)c(Cl)c1Cl,?,20.6µM*,-1.0%,?,-0.2%,i
O=C(CCC1N=C2c3ccccc3N=C(SCc3ccccc3F)N2C1=O)NC1CCCCC1 (stereo not drawn),?,18.4µM*,-43.7%,18.4µM*,·,·
O=C(NC1CCCCC1)C(c1ccc(F)cc1)N(CCc1ccccc1)C(=O)CN1C(=O)c2ccccc2S1(=O)=O (stereo not drawn),1.2%,5.8µM*,11.9%,3.66µM*,?,?
NC(=O)c1ccc(NC(=O)C2CCN(S(=O)(=O)Cc3ccccc3)CC2)cc1,-4.7%,-9.0%,-6.6%,-9.7%,9.5%,i
CCCn1c(=O)c2sccc2n2c(CCCC(=O)N3CCN(c4ccccc4OC)CC3)nnc12,-1.8%,?,-2.7%,18.4µM*,·,·
CC(C)[C@H](NS(=O)(=O)c1ccccc1)C(=O)OCC(=O)NCc1ccc2c(c1)OCO2,10.4%,-18.0%,0.4%,7.8%,-4.1%,i
O=C1OC/C(=C(/O)c2ccc(Cl)cc2)C1=O,11.0%,-22.5%,1.6%,13.6%,·,?
O=C1NCCNC1c1ccccc1 (stereo not drawn),-21.2%,5.2%,-22.4%,-2.1%,5.4%,i
Cc1sc(NC(=O)c2ccco2)c(C(c2cccnc2)N2CCCC2)c1C (stereo not drawn),?,2.31µM*,-13.2%,2.91µM*,21.1%,i
CCOC(=O)c1cnc2c(ccc3ccccc32)c1Nc1ccc(OC)c(OC)c1,-16.2%,4.61µM*,-54.5%,4.61µM*,-12.1%,?
SMILES,TGFb inhibitor,DT40 TDP1 no CPT,HepG2 tox,TDP1 cell CPT,ATXN2 expr inh,ATXN viability
O=C(Cc1ccccc1)NCc1ccc(-n2cccc2)cc1,?,3.66µM*,-13.0%,3.26µM*,0.3%,i
O=C(COc1ccc(-n2cnnn2)cc1)Nc1cccc(Cl)c1Cl,-22.0%,-2.7%,-9.5%,1.8%,-9.3%,i
CCOC(=O)c1c(C)[nH]c(C)c1C(=O)COC(=O)c1cc2ccccc2cc1O,?,16.4µM*,-22.2%,?,-18.1%,i
COc1cc(C)nc(-c2csc(C)n2)n1,-23.4%,-14.1%,-27.0%,-7.8%,·,i
CN(C)c1ccc(C(=O)n2nnc3ccccc32)cc1,1.8%,?,-1.4%,23.1µM*,19.2%,?
CN(C)CCNC(=O)Cn1nc(N2CCN(c3ccccc3)CC2)ccc1=O,14.7%,-14.1%,-0.6%,-13.7%,-8.5%,i
O=C(CN1CCCc2ccccc21)N/N=C/c1ccccc1,-11.0%,16.4µM*,-3.9%,?,46.8%,i
CC(C)(C)c1csc(N(CCC#N)CCC#N)n1,0.4%,-20.5%,-8.8%,-3.5%,-0.1%,i
O=c1cc(-c2ccc(Cl)cc2)[nH]c2ccccc12,-2.7%,6.51µM*,-29.0%,4.11µM*,12.9%,i
COc1ccccc1CNC(=O)c1ccc2nc(CCc3ccccc3)oc2c1,30.7%,-26.5%,-11.7%,?,·,·
O=C(Cc1cccs1)N/N=C/C=C/c1ccccc1,4.5%,-8.9%,8.7%,-4.9%,1.1%,i
CCN(c1ccccc1)S(=O)(=O)c1ccc(N2CCN(c3ccc(OC)cc3)CC2)nc1,-2.2%,?,-9.9%,11.6µM*,·,i
c1ccc(N2CCN(c3ncnc4c3oc3ccccc34)CC2)cc1,6.8%,?,2.8%,?,?,?
COc1ccc(C2/C=C\CN(C(=O)OCc3ccccc3)CC(=O)N2Cc2ccc(F)cc2)cc1 (stereo not drawn),?,?,-23.3%,?,-5.5%,i
